Assay outcomes deposited in PubChem by National Center for Advancing Translational Sciences (NCATS).
CHX counter: Cycloheximide Counterscreen for Small Molecule Inhibitors of Shiga Toxin; AID 2314, 2010; hit rate 12% among 300,000; cell reporter, cycloheximide protein synthesis inhibition counterscreen; max response, %; in the data active = max response mostly above about 13%, no sharp cut-off; inactive = mostly below about 14%; note: read at 38.3 µM for the half of the compounds with a filed dose; 0% is about no effect
LASV entry inh: qHTS for Inhibitors of binding or entry into cells for Lassa Virus | Lassa virus pseudotype entry inhibition, cell reporter | Potency, µM (highest dose often 37.9 µM), without a hit: at the highest dose activity change, negative = inhibition, usual class: inhibitors | hit rate 1.2% among 300,000; calls by dose curve; tested in HEK293 cells; note: potency is the fitted concentration of half-maximal effect; % is set by controls: 0 for no effect and ±100 for the full control effect; nearly all actives have a fitted effect of over 50% in size
MARV entry inh: qHTS for inhibitors of binding or entry into cells for Marburg Virus | Marburg virus pseudotyped entry inhibition, cell reporter | hit rate 1.8% among 300,000 | Potency, µM (highest dose often 37.8 µM), without a hit: top-dose activity change, negative = inhibition, usual class: inhibitors; calls by dose curve; tested in HEK293 cells; note: potency is the fitted concentration of half-maximal effect; % is set by controls: 0 for no effect and ±100 for the full control effect
VACV Venus inh: qHTS for Stage-Specific Inhibitors of Vaccinia Orthopoxvirus: Venus Reporter Primary qHTS | Vaccinia virus Venus reporter expression, fluorescence | Potency, µM (highest dose often 36.5 µM), for the others: top-dose activity change, negative = inhibition, actives largely listed as inhibitors | hit rate 0.46% among 330,000 | AID 720580, 2013; calls by dose curve; tested in A549 cells; note: potency is the fitted concentration of half-maximal effect; % is set by controls: 0 for no effect and ±100 for the full control effect; nearly all actives have a fitted effect of over 30% in size
Shiga inhibitor: A qHTS for Small Molecule Inhibitors of Shiga Toxin. Vero cells, Shiga toxin protein synthesis inhibition reporter. inhibition, % at 38.7 µM. hit rate 9.2% among 290,000; in the data active = inhibition mostly above about 28%, no sharp cut-off; inactive = mostly below about 43%; note: 0% is about no effect
VACV mCherry inh: qHTS for Stage-Specific Inhibitors of Vaccinia Orthopoxvirus: mCherry Reporter Primary qHTS; Vaccinia virus mCherry reporter infection, fluorescence; hit rate 0.63% among 310,000; Potency, µM (top dose mostly 36.5 µM), without a hit: at the highest dose activity change, negative = inhibition, usual class: inhibitors; calls by dose curve; tested in A549 cells; note: potency is the fitted concentration of half-maximal effect; % is set by controls: 0 for no effect and ±100 for the full control effect; nearly all actives have a fitted effect of over 35% in size
* = called active by the depositor; i = inactive; ? = inconclusive; / = no result given; [ ] = remark or other dose. The full list was thinned out, with hits kept by preference.

SMILES	CHX counter	LASV entry inh	MARV entry inh	VACV Venus inh	Shiga inhibitor	VACV mCherry inh
Cc1nn2cc(-c3ccccc3)nc2[nH]c1=O	12	12%	4%	-2%	21	-16%[1.46 µM]
Cc1ccc(SCC(=O)NCc2ccc(F)cc2)cc1	-4	?	-2%[46.1 µM]	-2%	-13	0%
Oc1ccc(/C=C/c2ccc3ccccc3n2)cc1	7	/	/	-22%	24	?
COc1cc(C=O)c(-c2c(C=O)cc(OC)c3c2OCO3)c2c1OCO2	-3	/	/	/	/	/
Cc1ccc(NC(=O)CSc2nccn2Cc2ccco2)cc1	78*	12%	18%	-13%	90*	-27%
COc1ccc(/C=C/C(=O)Nc2ccccc2F)cc1S(=O)(=O)N1CCOCC1	/	?	?	-19%	/	-1%
O=[N+]([O-])c1ccc(/C=N/Nc2ccc3ccccc3c2)o1	58*	3%	-11%	/	126*	/
CS(=O)(=O)N1CCN(c2ccc(NC(=S)NC(=O)c3ccccc3[N+](=O)[O-])cc2)CC1	9	?	-30%[46.1 µM]	-9%	-9	i
CCOC(=O)c1nn(-c2ccccc2)c(=O)cc1SC1CCCCC1	-4	-3%	0%[14.2 µM]	1%	-8	-3%
CC(C)(C)N=C1NN=C(c2cc3ccccc3o2)CS1	30*	?	?	-3%	86*	-2%
Cc1ccc(S(=O)(=O)NN2C(=O)c3ccccc3NC2c2ccccc2O)cc1 (stereo not drawn)	6	-1%[46.1 µM]	12%[46.1 µM]	-16%	-8	-3%
Nc1cc(=O)nc(SCC(=O)Nc2ccc(F)cc2)n1-c1ccc(Cl)cc1	/	4%[46.1 µM]	6%[46.1 µM]	-8%	/	2%
Cc1ccc(NC(=O)CN(C)C(=O)c2cc(-c3ccccc3)nn2-c2ccccc2)cc1	/	-11%	-11%	-20%	/	-8%
CCn1c(C(=O)NCc2ccc(F)cc2)cc2oc3ccccc3c21	/	?	3.5µM*	10%	/	-16%
O=[N+]([O-])c1ccc(NCc2ccccn2)nc1	16*	?	?	-9%	47*	i
COc1ccc(NC2=Nc3cccc4cccc2c34)cc1	25*	-8%	?	-23%	50	-8%
Cc1cc(C)cc(N2C(=O)CSC23C(=O)N(CC(=O)Nc2ccc(F)cc2F)c2ccccc23)c1 (stereo not drawn)	/	-8%[46.1 µM]	/	-5%	/	-7%
Cc1[nH]n(-c2ccccc2)c(=O)c1N=Nc1ccc2c(c1)OCO2	32*	3%[46.1 µM]	?	-4%	115*	-14%
CCOC(=O)c1cc(NC(=O)Nc2ccccc2OC)c(C)nc1C	1	-17%	-1%	-3%	-4	-19%
CCOC(=O)c1oc2ccc(CNC(C)(C)C)c(Cl)c2c1C	16*	-19%	?	-23%	27*	-5%
Cc1cc(C(=O)COC(=O)c2ccc[nH]c2=O)c(C)n1-c1ccccc1	23	?	?	-6%	24	i
COC(=O)N/N=C(\C)c1ccc(OC(F)F)cc1	35*	30%	?	-14%	80*	-19%
Cc1cccn2cc(CNc3ccccc3)nc12	51*	?	?	/	68*	/
CNC(=S)N/N=C(\C)c1ccc(-n2ccnc2)cc1	-2	-13%	-3%	/	-18	/
Cc1ccc(NC(=O)c2cc3ccccc3cc2O)cc1	40*	/	/	/	79*	/
SMILES	CHX counter	LASV entry inh	MARV entry inh	VACV Venus inh	Shiga inhibitor	VACV mCherry inh
O=c1c2cnn(-c3ccc(Cl)cc3)c2ncn1Cc1cccc(C(F)(F)F)c1	/	-1%[46.1 µM]	16%[46.1 µM]	-8%	/	-3%
COCCNC(=S)NNC(=O)c1ccco1	2	?	-1%	-10%	-6	i
CCOC(=O)C1CCN(C(=O)COC(=O)CN(C)S(=O)(=O)c2ccc(NC(C)=O)cc2)CC1	/	0%	?	-3%	/	i
CCN(C(=O)CCn1cnc2onc(-c3ccc(F)cc3)c2c1=O)c1ccc(OC)cc1	/	?	/	-8%	/	-20%
O=C(Cc1ccccc1[N+](=O)[O-])NCCC1=CCCCC1	26*	?	?	-15%	61*	-10%
Cc1cc(-c2ccc(C)c(S(=O)(=O)N(C)c3ccc(C)c(C)c3)c2)on1	/	-23%[46.1 µM]	/	-16%	/	-11%
COc1ccc(/C=N/Nc2nc(Nc3ccccc3)nc(N3CCCC3)n2)cc1[N+](=O)[O-]	-1	2%[46.1 µM]	?	?	-17	-15%
Cc1cc(/C(N)=N/OC(=O)c2ccc(Cl)cc2)no1	35*	?	?	-12%	61*	i
Cc1c(C(=O)Nc2ccccc2C(=O)N2CCCC2)cccc1[N+](=O)[O-]	-2	/	/	/	-8	/
CCN(CC)c1ccc(/C=N/NC(=O)c2ccco2)c(O)c1	38*	/	/	/	76*	/
CCN(CC)C(=O)[C@H]1CC(CC(=O)NC(C)(C)C)C(=O)N2CCc3c([nH]c4ccc(OC)cc34)[C@]12C (stereo partly drawn)	/	/	/	-19%	/	-6%
CCOC(=O)CNC(=O)c1ccc(C)cc1	19	11%	3%[46.1 µM]	-10%	5	/
CC1(C)CC(=O)C/C(=N\NC(=O)C2CC2c2ccccc2)C1 (stereo not drawn)	3	/	/	-28%	44*	-25%
CCCn1c(SCc2nc(-c3ccc(OC)cc3OC)no2)nnc1-c1ccc(Cl)cc1	/	-7%[46.1 µM]	-1%[46.1 µM]	-17%	/	-9%
COc1ccc(-c2nnc(-c3cccs3)o2)cc1OC	51*	0%	-27%	/	92*	/
COc1ccc(NC(=O)CSc2ncc3c(n2)-c2cc(Cl)ccc2N(Cc2ccccc2F)S3(=O)=O)cc1	/	-11%[46.1 µM]	/	-3%	/	-24%
COc1ccc(C(=O)/C=C/Nc2cc(C)on2)cc1	47*	7%	20%	-7%	65*	-12%
Cc1ccc(NC(=O)CSc2nccn2-c2ccccc2)cc1	/	-2%[46.1 µM]	/	0%	/	i
COc1cccc(/C(C)=N/N=C(\C)c2cccc(OC)c2)c1	34*	/	/	/	39*	/
N/C(=N\OC(=O)c1ccccc1Cl)c1ccccn1	2	2.1µM*	?	/	-11	/
CCN(CC)CCNC(=O)C(Cl)=C1C(Cl)=C(Cl)C(Cl)=C1Cl	/	?	?	0.79µM*	/	2µM*
O=C(Nc1ccc(Cl)cn1)c1cc2ccccc2o1	66*	?	?	-28%	105*	i
Cc1ccnc2nc(C(=O)OCC(=O)N3CC(C)CC(C)C3)nn12 (stereo not drawn)	/	-24%	2%[46.1 µM]	-1%	/	-18%
Cc1ccc(NC(=S)NC2CCCCC2)cc1S(=O)(=O)N(C)C	32*	?	?	-8%	125*	i
Cc1ccc(C)c(NC(=O)CCC(=O)NN=C2CCCC2)c1	-3	/	/	/	-4	/
O=c1c2ccccc2nc(COc2ccccc2)n1/N=C/c1c[nH]c2ccccc12	8	?	28%	-6%	16	i
O=C1C2C3C=CC(CC3)C2C(=O)N1/N=C/c1ccccc1O (stereo not drawn)	20*	-6%	0%	-15%	28	i
O=C(OCn1ncc(Br)c(Br)c1=O)c1c(F)cccc1F	17*	/	5%	/	3	/
